Test results from PubChem BioAssay AID488890 (Southern Research Specialized Biocontainment Screening …, 2010).
The campaign covered roughly 320,000 compounds. About 1,300 (0.41%) were called active. Roughly 3% stayed inconclusive and do not appear here. How the calls were made is not given here. Only a sample is shown. Measured potencies and affinities stand elsewhere.

assay: growth inhibition of non-replicating M. tuberculosis (AID 488890); details: Mycobacterium tuberculosis non-replicating, at 25 µM, stronger effect = higher value;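 further: plate controls were DMSO cells for no effect and high antibiotic wells for full effect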

Compound	inhibition
COc1ccc(CCNC(=O)C2CCN(C(=O)c3ccc(Br)cc3)CC2)cc1OC	-3.89%
CCOC(=O)Cn1c(=O)oc2ccc(C)cc21	16.3%
CCn1cc(/C=N/NC(=O)c2ccc3c(c2)OCO3)c(C)n1	-8.38%
CCN(CC)C(=O)c1sc2nc(Cc3ccccc3)[nH]c(=O)c2c1C	11%
O=C(Nc1ccc(S(=O)(=O)Nc2ncccn2)cc1)C1=NN(c2ccccc2)C(=O)CC1	36.2%
O=C(N/N=C/c1ccc(N2CCOCC2)cc1)C1CC1	3.95%
COC1CCCN(Cc2c(C(=O)N3CCN(C4CCCCC4)CC3)nc3ccccn23)C1 (stereo not given)	6.53%
O=C(C1=C[C@H](c2ccc(C(F)(F)F)cc2)C[C@H](OCc2ccc(CO)cc2)O1)N1CCCCCCC1	23%
Cc1cccc(CN2CCc3c([nH]c4ccccc34)C2C(C)(C)C)n1 (stereo not given)	14.5%
OC(CNCC1CCCO1)COc1ccc(OCC(O)CNCC2CCCO2)cc1 (stereo not given)	10.8%
OC(CNCC1CCCO1)Cn1c2ccccc2c2ccccc21 (stereo not given)	25.3%
Cc1ccc(O)c(CNc2nccs2)c1	-1.47%
O=C(CCNS(=O)(=O)c1ccc(OC(F)(F)F)cc1)N1CCN(C/C=C/c2ccccc2)CC1	47.4%
O=C1CNC(=S)N1CCCn1ccnc1	2.92%
Cc1ccc(CCC(=O)Nc2ccc(C#N)cc2)o1	50.3%
CCOC(=O)c1ccc(NC(=O)CCc2ccc(C)o2)cc1	79.2%
CC(=O)Nc1ccc(NC(=O)CCc2ccc(C)o2)cc1	16.7%
Cc1ccc(CCC(=O)Nc2ccc(CC(=O)O)cc2)o1	9.94%
O=C(N/N=C\c1ccncc1)c1ccccc1O	19.9%
O=C(N/N=C/c1ccc(OCc2ccccc2)cc1)c1ccco1	6.81%
Cc1noc(C)c1COC(=O)CCc1nc2ccccc2c(=O)[nH]1	-4.31%
COc1ccc(NC(=O)Nc2c(O)ccc3ccccc23)cc1	17.9%
COc1ccc(C(=O)Nc2ccc(O)c3ccccc23)cc1	75.7%
CCCNc1nc2nc3ccccn3c(=O)c2cc1C(=O)NCCN1CCOCC1	-18.1%
O=C(Nc1c(F)cc(F)cc1Br)c1cc(-c2ccc(O)cc2)on1	79.2%

Compound	inhibition
COc1ccc(-c2cc(C(=O)Nc3c(F)cc(F)cc3Br)no2)cc1	79.1%
CN(/N=C/C=C/c1ccccc1)C1=NS(=O)(=O)c2ccccc21	-1.47%
O=S1(=O)N=C(N/N=C/c2ccccn2)c2ccccc21	10.2%
COc1ccccc1NC(=O)CC1SC(=N)N(c2ccccc2)C1=O (stereo not given)	-5.17%
Cc1cc(S(=O)(=O)NCCC2=CCCCC2)ccc1Br	34.3%
O=C(NC(=S)NCC1CCCO1)c1ccc(Br)o1 (stereo not given)	-17.8%
NS(=O)(=O)c1ccc(NC(=O)Cn2nc(C(=O)O)c3ccccc3c2=O)cc1	2.92%
Cc1ccc2cc(/C=N/NC(=O)CN3CCOCC3)c(Cl)nc2c1	6.43%
COc1cc(C2N(c3ccc(Cl)cc3)C(=O)C3CCCN32)cc(OC)c1OC (stereo not given)	-23.2%
CCc1nnc(NC(=O)c2c(-c3ccccc3)noc2C)s1	13.3%
COc1ccc(Cc2nnc(NC(=O)c3c(-c4ccccc4)noc3C)s2)cc1	4.39%
CC1(C)CC(=O)C(Sc2ccccc2C(=O)O)=C(O)C1	-8.16%
COc1ccc(C(=O)C[n+]2ccc3c(c2)nc(-c2ccccc2)n3C)cc1	65.3%
O=C(CN1CCN(c2ccc(Cl)cc2)CC1)Nc1cccc(F)c1	69%
COCc1cc(C)nc2sc(C(=O)N3CCCC3)c(N)c12	3.21%
CCC(CC)c1nnc(NC(=O)c2cc(-c3ccccc3)nc3ccccc23)s1	18.4%
CCC(CC)c1nnc(NC(=O)c2ccco2)s1	14.7%
CCCCn1c(O)c(/C=N/NC(=O)c2ccncc2)c(=O)[nH]c1=O	53.7%
Cn1c(O)c(/C=C2/C=CC=N2)c(=O)[nH]c1=O	75.9%
O=c1[nH]c(=O)n(Cc2ccccc2)c(O)c1/C=C1\C=Nc2ccccc21	66.3%
CCCCn1c(O)c(C=NCCCn2ccnc2)c(=O)[nH]c1=O	5.46%
CCCCn1c(O)c(/C=C2\C=Nc3ccccc32)c(=O)[nH]c1=O	59%
O=c1[nH]c(=O)n(Cc2ccccc2Cl)c(O)c1C=Nc1ccc(F)cc1	-1.58%
O=C(Nc1cccc(-n2cnnn2)c1)c1ccncc1	0.55%
Cc1[nH]c2ccc(F)cc2c1CCN(Cc1ccncc1)C(=S)Nc1cccc(F)c1	16.2%

Compound	inhibition
COc1ccc(/C=N/NC(=O)NC23CC4CC(CC(C4)C2)C3)c(OC)c1	27.6%
Cc1ccc(-c2noc(=O)n2CC(=O)Nc2ccc(S(=O)(=O)NC3CC3)cc2)cc1	11.5%
O=C(NCCN1CCN(c2ccccc2)CC1)C1CCN(S(=O)(=O)c2cccc3nonc23)CC1	18.8%
O=C(NC1CCCCCC1)c1ccc(CS(=O)(=O)Cc2ccc(F)cc2)o1	1.29%
Nc1nc(NCc2c(F)cccc2Cl)nn1-c1ccccc1	2.25%
CCCSc1nnc(Cn2c(=O)sc3ccccc32)n1-c1ccccc1	7.2%
CN(CC(=O)Nc1cccc(F)c1)C(=O)c1ccc(OCC2CCCO2)cc1 (stereo not given)	-4.27%
Cc1ccc(S(=O)(=O)N2CCC(C(=O)OCC(=O)NCCc3ccccc3)CC2)cc1C	27.8%
CCOC(=O)C1CCN(S(=O)(=O)c2ccc(C)c(C)c2)CC1	-7.38%
O=C(NCCC(=O)N(CCc1ccccc1)Cc1ccccc1)c1ccc(Br)cc1	22.1%
Fc1ccc2nc(C(F)(F)F)cc(N3CCOCC3)c2c1	-5.99%
COc1ccc(-c2nnc(Nc3nc4c(OC)cccc4s3)o2)c(OC)c1	60.8%
COc1cccc2sc(Nc3nc(-c4ccncc4)cs3)nc12	31.8%
COc1cccc2sc(NN)nc12	-6.89%
COc1ccccc1-c1nnc(Nc2nc3c(OC)cccc3s2)o1	19%
O=C1Cc2ccccc2C(=O)N1Cc1ccccc1	-3.14%
Cc1cc(C)nc(NC(=O)c2ccc(Br)s2)n1	55.2%
COc1ccc(Cl)cc1NC(=O)CN(C)C(=O)c1ccc(-n2cncn2)cc1	0.55%
Nc1c(-c2ccccc2)cnn1-c1ccccc1	-6.23%
CCOC(=O)c1cccc(NC(=O)c2cccnc2)c1	-4.27%
O=C(Nc1cccnc1)c1ccc(-c2cc(Cl)ccc2Cl)o1	-8.82%
O=C(Nc1cccnc1)c1cc(-c2ccc(Cl)cc2)on1	71%
CC(=O)NC(=O)c1ccc(-c2ccc(Cl)cc2)o1	57.6%
O=C(NNC(=O)c1ccccc1O)c1ccc(-c2ccc([N+](=O)[O-])cc2)o1	-16.6%
COC(=O)c1sccc1-c1ccc(C(=O)Nc2cccnc2)o1	-4.8%
